From the supplement of paper PMC6555819

test system: VDR:RXRa (NR concentration 270 nM, RXRa partner concentration 90 nM); assay: PBM binding z-score (relative to random genomic background probes); higher = stronger binding; sequences stand for … in GC…GCGATTGACAGCGTAGAATGAAGG
Method: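 Protein-binding microarray (Agilent 4x180K custom design, double-stranded 60-nt probes: 5' GC cap, 34-nt variable region, 24-nt constant primer region; full probe sequence given). Purified or IVT nuclear receptor:RXRα heterodimers (3:1 NR:RXRα, mostly 270:90 nM) or homodimers were incubated for 1 h in PBS with 2% milk and no ligand, then detected with Alexa488 antibodies. Fluorescence from o1-orientation probes (~5 replicates averaged) was converted to z-scores against 500 random hg19 background probes. Variable regions are seed direct-repeat (DR0–DR5) sites, all their single-nucleotide variants and half-site ablations.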

| Sequence | PBM binding z-score |
| --- | --- |
| ATATGTAGGTTAAGGGTCATTCGGGTTGGTTCGC | 6.18 |
| GATACAGGGACAAGGCCAGAGTACGCGTATTGAT | -0.523 |
| GTACCAAGTTGAATAGGTCGTTGATGAGTAGGCG | 0.387 |
| CCTACTGGGCCACGAAAGGTCGTTGATTCAGTGA | 1.74 |
| CAAACTAGGTAACAGAGGTCAAAGTCCGTGCGTA | 5.87 |
| ACTCGGAGGACAAAGTTCAGAGCTACGCCAGTGA | 1.95 |
| ATATGTAGGTTAGCTGGGGCCATTCAGACTAGGC | 1.97 |
| CCTATTAGTTGACCATGAGGGCAACCGAAGCTCG | 1.02 |
| CCTAGCAGGCCAGGGTGACTCAAGCATTTCGCTT | -0.639 |
| GCATATAGGTAATACAAAGTGAAAGTCCGATTGT | -0.024 |
| TCTAGTTGGTCACGGAGGTCACGCACGACGGGTA | 5.99 |
| ATATGTAGGTTATCCGGTCATTCAGTTTGCGCAT | 2.65 |
| TCTTGTAGATCAGCAGCTTAAGAAAGCTGGCCAA | -0.232 |
| TCTAGTTGGTCAAAGGGCACACACTCGAAATGCG | 1.78 |
| TCTTGTAGATCAAGCAGGTTAAGTAAGCCTGAGT | 0.507 |
| ATCTCTAGGTAAAGATAGTTCAGCGAATGCAAAT | 1.08 |
| AGAATGAGGTTATTAAGATGAGGGAATTGCGGTC | 1.15 |
| CTTCAAAGTTCAAGGTAACGTAACAGAAAGCAGC | 3.51 |
| TCTCGGACGACACGAAAGGTCAGAGCTCGACATC | 2.96 |
| TCTTGTTGATCAAGCAGGTTAAGAAAGCCTGAGT | 0.244 |

| Sequence | PBM binding z-score |
| --- | --- |
| CCTAGTTGGTAAAGGTCACACACGCTATAGGTAC | 4.9 |
| TCTTGTAGATCAAGCAGGTCAAGAAAGCCTGAGT | 2.28 |
| TCATATAGATAAAGGTGAAAGTCGAACGATATGA | 0.945 |
| TAGCCTAGGTCATGAGCCAGTATACCACGCGAAC | 1.88 |
| CCTCGGAGGACAGGAGGTCAGAGCTGTCCGCTTT | 1.47 |
| TCGAGTAGGTTACCAATCGGGCATTCAGCTTTCT | -0.344 |
| AGTTACGGGTCAACGAGGTTATAGCACGCGTATA | 7.65 |
| TTACGAAGGTGAGCTGAGGTCGTTGATCCAACTC | 4.16 |
| CCTGCTAGGTCATGGTCAGCCAATCTACAGTATG | 1.71 |
| CTTGAAAGGTCGGTTGAGGTGAGTATACGGATAA | 2.66 |
| GCTTGTAGATCAAGGCTAAGAAAGACTAAGCTAA | -0.679 |
| AGAATGAGGTTATACGTAGATCAGGGCAGAAAGT | 1.67 |
| TCTTGTAGATCAATAGAGGTTATGAAAGTGCGCT | 1.92 |
| ACTTACGGGTCAACGAGGTTATCGCACGCGTATA | 7.77 |
| CCTGCTAGGTCATGGTCAGCTGATCTACAGTATG | 1.95 |
| ATATGTAGGTTAGTTGGGGTCATTCAGACTAGGC | 6.27 |
| GATACAGGGCCAGCTAGAGGCCAGAGTATGGAAA | -0.843 |
| CAGCCTAGGTCAGGGCCAGGATAGGAGGAACGTT | 0.0936 |
| TCTATTAGTTGAAGGGCAATCGACGAGTCCGTTT | 1.02 |
| TCATATAGGTAAACAGGAGAAAGTCCGTAAGTTA | 0.716 |
